According to PubChem BioAssay (NCI):
About 83,000 compounds went through this panel and 20% of them were active in at least one assay; those are over-represented in the sample as a whole.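 Results are percent growth after 48 hours of single-concentration exposure. 100 means growth as in untreated cells, lower positive values show inhibition; negative values down to -100 show cell death.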 Active and inactive are the calls of the source. The calls were made as follows: active = growth percent below 10; inactive = the rest.

What was measured:
Assay in all cases: NCI-60 one-dose screen, 48 h (100 = growth as untreated, 0 = no growth, -100 = all killed)
BT-549 breast = conditions: 10 µM unless noted
MDA-MB-435 melanoma = conditions: 10 µM unless noted
SW-620 colon = conditions: 10 µM unless noted
MCF7 breast = conditions: 10 µM
HCT-116 colon = conditions: 10 µM unless noted
HCC-2998 colon = conditions: 10 µM unless noted
KM12 colon = conditions: 10 µM unless noted

Measured: growth

COc1cc(C2CC(c3ccc(Nc4nc(NCCO)nc(N5CCOCC5)n4)cc3)=NN2c2cc(Cl)cc(Cl)c2)cc(OC)c1OC (stereo not given)
inactive: BT-549 breast 75.3% | MDA-MB-435 melanoma 49.6% | SW-620 colon 81.6% | MCF7 breast 15.3% | HCT-116 colon 33.1% | HCC-2998 colon 63.4% | KM12 colon 37.6%

O=C(Nc1ccc(-c2nc3ccc(NC(=O)c4ccc(Cl)cc4)cc3[nH]2)cc1)c1ccc(Cl)cc1
inactive: SW-620 colon 18.4% | MCF7 breast 14.4% | KM12 colon 39.7%
active: BT-549 breast -5.61% | MDA-MB-435 melanoma -32.7% | HCT-116 colon 0.708% | HCC-2998 colon -23%

CCOC(=O)c1c2c(n3cccc(Cl)c13)C(=O)c1ncccc1C2=O
inactive: BT-549 breast 69.2% | MDA-MB-435 melanoma 79.9% | SW-620 colon 36.4% | MCF7 breast 43.3% | HCC-2998 colon 46% | KM12 colon 46.3%
active: HCT-116 colon 8.41%

C#CCn1cc(C=C2C(=O)NC(=O)NC2=O)c2cc(Cl)ccc21
inactive: BT-549 breast 64.6% | MDA-MB-435 melanoma 88.3% | SW-620 colon 97.7% | MCF7 breast 72.4% | HCT-116 colon 71.5% | HCC-2998 colon 95.6% | KM12 colon 85.6%

CC(=O)n1cc(-c2c[nH]c3ccccc23)c(-c2ccc(Cl)cc2)n1
inactive: BT-549 breast 76.8% | MDA-MB-435 melanoma 88.5% | SW-620 colon 89% | MCF7 breast 71.5% | HCT-116 colon 61.7% | HCC-2998 colon 109% | KM12 colon 84.8%

COc1cc([C@@H]2NC(=O)NC(C)=C2C(=O)Nc2nc(-c3ccc(Cl)cc3)cs2)ccc1O
inactive: BT-549 breast 98.8% | MDA-MB-435 melanoma 104% | SW-620 colon 103% | MCF7 breast 103% | HCT-116 colon 99.3% | HCC-2998 colon 104% | KM12 colon 102%

COc1ccc(Cn2c(Br)c3c(c2Br)-c2nc(NC(=O)c4ccc(OC)cc4)sc2CC3)cc1
inactive: BT-549 breast 84.2% | MDA-MB-435 melanoma 61.8% | SW-620 colon 84% | MCF7 breast 78.5% | HCT-116 colon 75.9% | HCC-2998 colon 108% | KM12 colon 79.9%

Cc1ccc(CN2CCC(C(=O)Nc3ccc(-c4cc5ccccc5[nH]4)cc3)CC2)o1
inactive: BT-549 breast 72.5% | MDA-MB-435 melanoma 58.9% | SW-620 colon 66% | MCF7 breast 64.1% | HCT-116 colon 49.9% | HCC-2998 colon 79.4% | KM12 colon 24.4%

CCCc1c(C)c2sc(=O)[nH]c2[nH]c1=O
inactive: BT-549 breast 110% | MDA-MB-435 melanoma 112% | SW-620 colon 102% | MCF7 breast 97.6% | HCT-116 colon 106% | HCC-2998 colon 106% | KM12 colon 105%

Cc1nc(Nc2ccccn2)sc1C(=O)/C=C/c1ccc(Cl)cc1
active: MDA-MB-435 melanoma -28.8% | KM12 colon 8.26%
inactive: BT-549 breast 19% | SW-620 colon 25.2% | MCF7 breast 17.6% | HCT-116 colon 14.3% | HCC-2998 colon 21.6%

OCCNc1nc(Nc2ccc(C3=NN(c4cc(Cl)cc(Cl)c4)C(c4ccc(C(F)(F)F)cc4)C3)cc2)nc(N2CCOCC2)n1 (stereo not given)
inactive: BT-549 breast 99.3% | MDA-MB-435 melanoma 66.5% | SW-620 colon 94% | MCF7 breast 30.1% | HCT-116 colon 66.8% | HCC-2998 colon 76.3% | KM12 colon 68.6%

CC(=O)c1ccc(Cc2ccc(C(C)=O)s2)s1
inactive: BT-549 breast 110% | MDA-MB-435 melanoma 107% | SW-620 colon 103% | MCF7 breast 85.1% | HCT-116 colon 103% | HCC-2998 colon 104% | KM12 colon 95.2%

O=C(Nc1nc2c(s1)CCc1c-2c(Br)n(Cc2ccccc2)c1Br)c1ccccc1
inactive: BT-549 breast 52.8% | MDA-MB-435 melanoma 56.1% | SW-620 colon 69.2% | MCF7 breast 51.5% | HCT-116 colon 69.9% | HCC-2998 colon 99.1% | KM12 colon 65.5%

CN(C)CCCNCc1ccc(-c2ccc(F)c(Cl)c2)o1
inactive: BT-549 breast 76.6% | HCT-116 colon 12.3%
active: MDA-MB-435 melanoma -41.6% | SW-620 colon -45% | MCF7 breast -33% | HCC-2998 colon -90.2% | KM12 colon -19.9%

COC(=O)c1c2c(c(C)[n+]([O-])c1C)C(=O)C=C(NCc1ccc(F)c(F)c1)C2=O
active: BT-549 breast -97.2% | MDA-MB-435 melanoma -92.2% | SW-620 colon -43% | MCF7 breast -65.7% | HCT-116 colon -53.9% | HCC-2998 colon -66.5% | KM12 colon -14.9%

COc1ccc(N)c(-c2cc3c(c4c2[nH]c2ccc(OC)cc24)CCCC3)c1
inactive: BT-549 breast 74.6% | MDA-MB-435 melanoma 93.6% | SW-620 colon 83.3% | MCF7 breast 69.1% | HCT-116 colon 58.4% | HCC-2998 colon 104% | KM12 colon 80.2%

COc1ccc(Br)c(/C=C2\SC(=Nc3ccc(O)cc3)NC2=O)c1
inactive: BT-549 breast 83.5% | MDA-MB-435 melanoma 87.2% | SW-620 colon 104% | MCF7 breast 70.4% | HCT-116 colon 98.7% | HCC-2998 colon 109% | KM12 colon 84.2%

Cc1ccc2sc3c(NCCCNCCO)nc4ccccc4c3c(=O)c2c1
active: MDA-MB-435 melanoma -80% | SW-620 colon -78.2% | MCF7 breast -78.8% | HCT-116 colon -67% | HCC-2998 colon -75.5% | KM12 colon -50.4%
inactive: BT-549 breast 90.2%

CCOC(=O)c1cc2c(n1Cc1ccccc1)-c1oncc1CCC2
active: MDA-MB-435 melanoma -7.87%
inactive: BT-549 breast 101% | SW-620 colon 43% | MCF7 breast 45.8% | HCT-116 colon 64.7% | HCC-2998 colon 87.5% | KM12 colon 56.1%

COc1cccc(/C(C#N)=C/c2nc3c(N4CCOCC4)nc(Cl)nc3n2C)c1
inactive: HCC-2998 colon 20% | KM12 colon 16.2%
active: BT-549 breast -77% | MDA-MB-435 melanoma -80.2% | SW-620 colon -72% | MCF7 breast -44.1% | HCT-116 colon -72.9%

CCCCCCn1c(=N)n(CC(O)COc2cccc(C)c2)c2ccccc21 (stereo not given)
active: MDA-MB-435 melanoma -77.3% | SW-620 colon -65.9% | MCF7 breast -51.6% | HCT-116 colon -33.8% | HCC-2998 colon -87.1% | KM12 colon -43.8%
inactive: BT-549 breast 36.6%

O=C(Nc1ccsc1C(=O)NC1CCCCC1)c1ccc(F)cc1
inactive: BT-549 breast 113% | MDA-MB-435 melanoma 110% | SW-620 colon 92.5% | MCF7 breast 90.6% | HCT-116 colon 76% | HCC-2998 colon 97% | KM12 colon 107%

Cc1ccc2cc3c(N)c4c(C)ccc(C)c4nc3nc2c1
active: MDA-MB-435 melanoma -70.3%
inactive: BT-549 breast 53.9% | SW-620 colon 11.1% | MCF7 breast 37.9% | HCT-116 colon 24.5% | HCC-2998 colon 62% | KM12 colon 69.6%

CCOC(=O)c1sc(-c2ccc(OS(=O)(=O)c3ccc(Br)s3)c(C=O)c2)nc1C
inactive: HCC-2998 colon 82.5%
active: BT-549 breast 9.16% | MDA-MB-435 melanoma -12.1% | SW-620 colon 7.65% | MCF7 breast 0.976% | HCT-116 colon 2.52% | KM12 colon 6.21%

COc1ccc(-c2nc(N3CCN(C(=O)C4CCCCC4)CC3)c3c4c(sc3n2)CCCC4)cc1
inactive: BT-549 breast 61.4% | HCT-116 colon 17% | HCC-2998 colon 53.2%
active: MDA-MB-435 melanoma -54.1% | SW-620 colon -1.68% | MCF7 breast -10.8% | KM12 colon -46.4%

C=C1C(=O)O[C@H]2[C@H]1CC/C(COC(=O)/C=C\C(=O)O)=C\CC[C@@]1(C)O[C@@H]21
inactive: BT-549 breast 103% | MDA-MB-435 melanoma 107% | SW-620 colon 105% | MCF7 breast 94.3% | HCT-116 colon 109% | HCC-2998 colon 104% | KM12 colon 106%

O=C(Nc1ccc(Cl)cc1)c1cc2ccccc2cc1OP(=O)(O)O
inactive: BT-549 breast 11.7% | MDA-MB-435 melanoma 15.8% | SW-620 colon 42.3% | MCF7 breast 54% | HCT-116 colon 10.8% | HCC-2998 colon 47.9% | KM12 colon 56.2%

NCCOc1ccccc1/C=C1\c2ccccc2-c2ccc([N+](=O)[O-])cc21
inactive: BT-549 breast 84.8%
active: MDA-MB-435 melanoma -53.8% | SW-620 colon -82.4% | MCF7 breast -60.9% | HCT-116 colon -95.3% | HCC-2998 colon -53.3% | KM12 colon -59.9%

Cc1ccc(S(=O)(=O)c2c(COC(=O)c3cccc(C)c3)c(-c3ccccc3)nn2C)cc1
inactive: BT-549 breast 57.1% | HCC-2998 colon 60% | KM12 colon 16.3%
active: MDA-MB-435 melanoma -33.7% | SW-620 colon -37.2% | MCF7 breast -49.2% | HCT-116 colon 0.235%

Oc1ccc(-c2nc(-c3ccc4oc5ccc(-c6[nH]c(-c7ccc(O)cc7)nc6-c6ccccc6)cc5c4c3)c(-c3ccccc3)[nH]2)cc1
inactive: BT-549 breast 57.2% | MDA-MB-435 melanoma 43.5% | SW-620 colon 54.7% | MCF7 breast 50.7% | HCT-116 colon 31.3% | HCC-2998 colon 62.3% | KM12 colon 50.8%

Cc1sc2ncn(CC(=O)Nc3ccc(S(N)(=O)=O)cc3)c(=O)c2c1C
inactive: BT-549 breast 97.7% | MDA-MB-435 melanoma 105% | SW-620 colon 100% | MCF7 breast 101% | HCT-116 colon 106% | HCC-2998 colon 113% | KM12 colon 102%

COc1ccc(C(=O)Nc2ccc3nc(N4CCCCC4)cc(C)c3c2)cc1OC
inactive: BT-549 breast 90.6% | MDA-MB-435 melanoma 88.2% | SW-620 colon 23.7% | MCF7 breast 80.2% | HCT-116 colon 64.2% | HCC-2998 colon 66.5% | KM12 colon 23.7%

O=C(Nc1ccc(N2CCNCC2)cc1)c1[nH]ncc1Nc1ncnc2sc3c(c12)CCC3
active: BT-549 breast 0.151% | MDA-MB-435 melanoma -94.4% | SW-620 colon -83.1% | MCF7 breast -59% | HCT-116 colon -85.4% | HCC-2998 colon -91.4% | KM12 colon -82.4%

CN(C)c1ccc(N=Cc2ccc(N3CCOCC3)cc2)cc1
inactive: BT-549 breast 95.1% | MDA-MB-435 melanoma 74.1% | SW-620 colon 44.2% | MCF7 breast 39% | HCT-116 colon 67.6% | HCC-2998 colon 54.2% | KM12 colon 59.5%

CCCCc1c(CCC)c(=N)c2ccccc2n1C
inactive: BT-549 breast 88.1% | MDA-MB-435 melanoma 64.9% | SW-620 colon 59% | MCF7 breast 50.2% | HCT-116 colon 64.1% | HCC-2998 colon 107% | KM12 colon 77.2%
